# Reference: publication PMC7862700, “An all-to-all approach to the identification of sequence-specific readers for epigenetic DNA modifications on cytosine”
# Key:
# Assay in all cases: DAPPL (digital affinity profiling via proximity ligation, sequencing); 10 mM Tris-HCl pH 7.5, 50 mM NaCl, 1 mM DTT, 4% glycerol, room temperature, 30 min; GST-TFs on glutathione beads, 16-mer random dsDNA library, 0.1% formaldehyde crosslink after washing; high values mean tight binding
# Conditions in all cases: protein: recombinant; tags: N-terminal GST; dsDNA, one strand shown
# FLI1 = molecular target: T1, FLI1 (Homo sapiens, UniProt Q01543 1-452)
# T1 sequence: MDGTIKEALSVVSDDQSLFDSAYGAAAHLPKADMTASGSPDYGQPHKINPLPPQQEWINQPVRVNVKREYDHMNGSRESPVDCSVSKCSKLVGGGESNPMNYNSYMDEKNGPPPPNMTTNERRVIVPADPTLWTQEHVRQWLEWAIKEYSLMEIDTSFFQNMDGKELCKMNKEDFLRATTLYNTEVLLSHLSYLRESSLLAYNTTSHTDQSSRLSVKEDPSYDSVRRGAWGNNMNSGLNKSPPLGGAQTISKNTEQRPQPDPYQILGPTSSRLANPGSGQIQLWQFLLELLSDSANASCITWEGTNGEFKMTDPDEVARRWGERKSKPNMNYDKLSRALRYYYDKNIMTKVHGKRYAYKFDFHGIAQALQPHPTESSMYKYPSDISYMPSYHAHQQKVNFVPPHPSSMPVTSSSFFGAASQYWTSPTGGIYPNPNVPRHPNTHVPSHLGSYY
# Method in brief: (§1)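 After expression in yeast as GST fusions, human transcription factors were bound to glutathione beads, DNA-barcoded and mixed with a tag-only sample. The pools were incubated with 200 nmole of a 16-mer random double-stranded DNA library in Tris/NaCl/DTT/glycerol buffer (30 min, room temperature), washed and crosslinked with 0.1% formaldehyde. Proximity ligation with BsaI/T4 ligase ran for 1 h at 37 °C, before PCR amplification and sequencing on an Illumina NextSeq500. Binding signal is a hexamer's read frequency for a factor divided by its frequency for the tag-only sample.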
# ELK1 = molecular target: T2, ELK1 (Homo sapiens, UniProt P19419 1-428)
# T2 sequence: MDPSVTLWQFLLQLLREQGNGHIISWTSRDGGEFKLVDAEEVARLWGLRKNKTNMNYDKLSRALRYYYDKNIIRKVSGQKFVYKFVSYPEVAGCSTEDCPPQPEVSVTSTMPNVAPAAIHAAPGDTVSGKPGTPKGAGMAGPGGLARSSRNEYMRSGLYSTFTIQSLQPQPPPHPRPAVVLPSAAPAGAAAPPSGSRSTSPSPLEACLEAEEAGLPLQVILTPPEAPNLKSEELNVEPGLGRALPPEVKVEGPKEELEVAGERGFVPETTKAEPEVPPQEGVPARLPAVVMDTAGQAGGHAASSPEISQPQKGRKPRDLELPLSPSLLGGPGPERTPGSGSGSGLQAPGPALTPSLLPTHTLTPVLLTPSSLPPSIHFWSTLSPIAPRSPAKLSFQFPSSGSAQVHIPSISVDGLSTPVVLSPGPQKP
# Method in brief: as §1
# GABPA = molecular target: T3, GABPA (Homo sapiens, UniProt Q06546 1-454)
# T3 sequence: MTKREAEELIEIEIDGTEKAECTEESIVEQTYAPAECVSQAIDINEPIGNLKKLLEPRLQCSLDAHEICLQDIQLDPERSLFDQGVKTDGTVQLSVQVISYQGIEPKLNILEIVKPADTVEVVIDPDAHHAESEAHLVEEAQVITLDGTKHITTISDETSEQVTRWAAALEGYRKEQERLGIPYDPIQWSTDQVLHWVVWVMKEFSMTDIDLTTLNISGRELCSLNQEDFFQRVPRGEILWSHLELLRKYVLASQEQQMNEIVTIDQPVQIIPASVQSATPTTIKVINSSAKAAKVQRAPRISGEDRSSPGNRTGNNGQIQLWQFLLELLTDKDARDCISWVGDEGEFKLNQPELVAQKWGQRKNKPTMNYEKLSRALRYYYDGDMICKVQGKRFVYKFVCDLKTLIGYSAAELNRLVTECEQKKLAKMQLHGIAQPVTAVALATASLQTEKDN
# Method in brief: as §1
# ERG = molecular target: T4, ERG (Homo sapiens, UniProt P11308 1-479)
# T4 sequence: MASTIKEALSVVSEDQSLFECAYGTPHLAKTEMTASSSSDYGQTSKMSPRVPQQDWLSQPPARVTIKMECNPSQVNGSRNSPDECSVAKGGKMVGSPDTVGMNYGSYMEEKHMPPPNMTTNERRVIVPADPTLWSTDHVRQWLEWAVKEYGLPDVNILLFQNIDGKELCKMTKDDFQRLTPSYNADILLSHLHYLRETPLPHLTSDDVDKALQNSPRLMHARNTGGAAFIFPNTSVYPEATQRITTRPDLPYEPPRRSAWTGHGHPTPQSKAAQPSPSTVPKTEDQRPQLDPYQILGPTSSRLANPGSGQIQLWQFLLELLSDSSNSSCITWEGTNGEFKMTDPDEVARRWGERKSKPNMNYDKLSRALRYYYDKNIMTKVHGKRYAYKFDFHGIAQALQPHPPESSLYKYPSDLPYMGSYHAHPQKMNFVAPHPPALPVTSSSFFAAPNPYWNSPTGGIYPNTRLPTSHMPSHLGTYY
# Method in brief: as §1
# ELF1 = ELF1 (Homo sapiens, UniProt P32519 1-619)
# Method in brief: as §1
# EHF = molecular target: T5, EHF (Homo sapiens, UniProt Q9NZC4 1-300)
# T5 sequence: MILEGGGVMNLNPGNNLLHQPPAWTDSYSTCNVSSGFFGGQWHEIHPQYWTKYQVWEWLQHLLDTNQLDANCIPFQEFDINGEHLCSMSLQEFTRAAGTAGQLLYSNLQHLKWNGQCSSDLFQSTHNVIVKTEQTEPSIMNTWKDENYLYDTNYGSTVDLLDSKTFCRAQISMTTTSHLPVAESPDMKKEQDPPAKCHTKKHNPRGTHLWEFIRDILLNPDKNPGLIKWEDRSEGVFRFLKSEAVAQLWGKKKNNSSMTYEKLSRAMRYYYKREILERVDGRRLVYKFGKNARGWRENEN
# Method in brief: as §1
# SPI1 = SPI1 (Homo sapiens, UniProt P17947 1-270)
# Method in brief: as §1
# SPIB = SPIB (Homo sapiens, UniProt Q01892 1-262)
# Method in brief: as §1
# ELK3 = molecular target: T6, ELK3 (Homo sapiens, UniProt P41970 1-407)
# T6 sequence: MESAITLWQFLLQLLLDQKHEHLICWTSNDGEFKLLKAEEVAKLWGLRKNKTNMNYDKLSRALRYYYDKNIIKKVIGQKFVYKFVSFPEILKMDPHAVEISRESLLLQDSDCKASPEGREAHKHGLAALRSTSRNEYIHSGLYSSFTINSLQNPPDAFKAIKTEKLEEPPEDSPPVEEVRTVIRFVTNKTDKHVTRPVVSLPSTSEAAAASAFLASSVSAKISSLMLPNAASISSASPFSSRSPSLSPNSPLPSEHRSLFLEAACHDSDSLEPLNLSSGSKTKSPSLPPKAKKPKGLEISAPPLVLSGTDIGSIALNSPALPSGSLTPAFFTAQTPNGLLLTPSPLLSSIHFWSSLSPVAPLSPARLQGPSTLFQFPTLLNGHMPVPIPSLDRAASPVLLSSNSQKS
# Method in brief: as §1
# ETV5 = ETV5 (Homo sapiens, UniProt P41161 1-510)
# Method in brief: as §1
# SPIC = molecular target: T7, SPIC (Homo sapiens, UniProt Q8N5J4 1-248)
# T7 sequence: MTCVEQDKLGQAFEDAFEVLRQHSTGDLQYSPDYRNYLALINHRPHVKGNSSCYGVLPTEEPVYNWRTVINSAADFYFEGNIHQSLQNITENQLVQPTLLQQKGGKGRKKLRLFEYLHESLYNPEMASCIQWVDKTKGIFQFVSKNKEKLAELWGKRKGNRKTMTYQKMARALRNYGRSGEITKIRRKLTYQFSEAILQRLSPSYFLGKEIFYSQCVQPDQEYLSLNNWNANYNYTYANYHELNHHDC
# Method in brief: as §1
# ELF4 = ELF4 (Homo sapiens, UniProt Q99607 1-663)
# Method in brief: as §1
# ELK4 = molecular target: T8, ELK4 (Homo sapiens, UniProt P28324-2 1-405)
# T8 sequence: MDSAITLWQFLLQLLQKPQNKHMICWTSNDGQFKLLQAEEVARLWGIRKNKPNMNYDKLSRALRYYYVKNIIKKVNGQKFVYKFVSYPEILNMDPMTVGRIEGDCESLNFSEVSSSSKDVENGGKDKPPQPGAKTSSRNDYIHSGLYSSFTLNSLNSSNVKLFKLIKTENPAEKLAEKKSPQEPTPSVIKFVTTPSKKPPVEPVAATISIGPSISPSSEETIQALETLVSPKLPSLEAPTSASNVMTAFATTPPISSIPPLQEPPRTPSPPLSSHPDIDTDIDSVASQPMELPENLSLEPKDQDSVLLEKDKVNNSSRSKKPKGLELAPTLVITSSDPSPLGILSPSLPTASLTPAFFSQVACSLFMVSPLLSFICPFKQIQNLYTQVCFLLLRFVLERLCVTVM
# Method in brief: as §1
# ETV2 = molecular target: T9, ETV2 (Homo sapiens, UniProt O00321 1-342)
# T9 sequence: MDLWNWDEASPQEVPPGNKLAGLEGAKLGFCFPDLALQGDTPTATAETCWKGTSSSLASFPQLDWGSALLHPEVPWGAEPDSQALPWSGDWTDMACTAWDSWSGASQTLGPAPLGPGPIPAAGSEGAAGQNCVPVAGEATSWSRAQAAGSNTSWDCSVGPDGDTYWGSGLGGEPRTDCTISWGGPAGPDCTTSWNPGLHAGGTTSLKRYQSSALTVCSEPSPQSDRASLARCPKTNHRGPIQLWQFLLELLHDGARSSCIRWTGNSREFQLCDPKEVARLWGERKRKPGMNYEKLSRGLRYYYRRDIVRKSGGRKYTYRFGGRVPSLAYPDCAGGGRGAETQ
# Method in brief: as §1
# ELF3 = molecular target: T10, ELF3 (Homo sapiens, UniProt P78545 1-371)
# T10 sequence: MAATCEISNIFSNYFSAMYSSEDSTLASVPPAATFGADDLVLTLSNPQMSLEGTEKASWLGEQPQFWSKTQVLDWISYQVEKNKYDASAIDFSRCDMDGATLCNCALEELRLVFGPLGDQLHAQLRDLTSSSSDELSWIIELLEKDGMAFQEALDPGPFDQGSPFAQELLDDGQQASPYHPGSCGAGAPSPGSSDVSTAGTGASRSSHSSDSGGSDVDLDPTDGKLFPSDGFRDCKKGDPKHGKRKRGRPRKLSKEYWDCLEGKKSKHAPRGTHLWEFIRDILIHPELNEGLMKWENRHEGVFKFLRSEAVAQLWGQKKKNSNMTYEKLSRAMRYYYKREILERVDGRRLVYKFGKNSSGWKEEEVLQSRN
# Method in brief: as §1
# ETV1 = ETV1 (Homo sapiens, UniProt P50549 1-477)
# Method in brief: as §1
# FEV = molecular target: T11, FEV (Homo sapiens, UniProt Q99581 1-238)
# T11 sequence: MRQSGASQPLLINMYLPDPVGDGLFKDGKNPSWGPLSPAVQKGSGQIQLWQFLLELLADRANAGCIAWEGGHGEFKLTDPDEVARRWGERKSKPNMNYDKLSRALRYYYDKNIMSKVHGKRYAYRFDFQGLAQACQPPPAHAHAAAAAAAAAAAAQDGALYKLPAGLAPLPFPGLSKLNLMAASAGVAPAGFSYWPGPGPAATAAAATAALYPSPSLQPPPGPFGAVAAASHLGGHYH
# Method in brief: as §1
# Sequence of ETV5 (P41161 whole entry): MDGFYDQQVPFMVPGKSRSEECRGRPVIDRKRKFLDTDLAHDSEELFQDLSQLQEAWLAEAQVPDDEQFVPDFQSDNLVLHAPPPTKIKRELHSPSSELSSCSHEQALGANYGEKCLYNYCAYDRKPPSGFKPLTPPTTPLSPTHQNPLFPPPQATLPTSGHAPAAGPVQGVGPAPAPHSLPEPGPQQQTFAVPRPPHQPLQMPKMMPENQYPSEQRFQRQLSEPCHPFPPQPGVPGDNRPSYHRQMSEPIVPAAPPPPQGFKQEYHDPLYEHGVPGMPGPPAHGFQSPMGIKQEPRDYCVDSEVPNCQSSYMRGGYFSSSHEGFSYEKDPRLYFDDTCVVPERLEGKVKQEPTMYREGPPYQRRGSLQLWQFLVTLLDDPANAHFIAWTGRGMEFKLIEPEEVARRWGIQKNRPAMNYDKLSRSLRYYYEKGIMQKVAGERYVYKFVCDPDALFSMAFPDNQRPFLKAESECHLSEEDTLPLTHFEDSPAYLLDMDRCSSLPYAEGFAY
# Sequence of SPIB (Q01892 whole entry): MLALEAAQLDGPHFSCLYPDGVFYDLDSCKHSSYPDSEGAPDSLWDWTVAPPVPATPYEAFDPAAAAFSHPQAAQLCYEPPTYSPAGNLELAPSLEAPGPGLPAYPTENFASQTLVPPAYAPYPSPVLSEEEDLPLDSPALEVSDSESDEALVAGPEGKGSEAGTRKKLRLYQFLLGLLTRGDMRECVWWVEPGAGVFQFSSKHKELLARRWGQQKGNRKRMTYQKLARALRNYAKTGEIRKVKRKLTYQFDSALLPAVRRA
# Sequence of ELF1 (P32519 whole entry): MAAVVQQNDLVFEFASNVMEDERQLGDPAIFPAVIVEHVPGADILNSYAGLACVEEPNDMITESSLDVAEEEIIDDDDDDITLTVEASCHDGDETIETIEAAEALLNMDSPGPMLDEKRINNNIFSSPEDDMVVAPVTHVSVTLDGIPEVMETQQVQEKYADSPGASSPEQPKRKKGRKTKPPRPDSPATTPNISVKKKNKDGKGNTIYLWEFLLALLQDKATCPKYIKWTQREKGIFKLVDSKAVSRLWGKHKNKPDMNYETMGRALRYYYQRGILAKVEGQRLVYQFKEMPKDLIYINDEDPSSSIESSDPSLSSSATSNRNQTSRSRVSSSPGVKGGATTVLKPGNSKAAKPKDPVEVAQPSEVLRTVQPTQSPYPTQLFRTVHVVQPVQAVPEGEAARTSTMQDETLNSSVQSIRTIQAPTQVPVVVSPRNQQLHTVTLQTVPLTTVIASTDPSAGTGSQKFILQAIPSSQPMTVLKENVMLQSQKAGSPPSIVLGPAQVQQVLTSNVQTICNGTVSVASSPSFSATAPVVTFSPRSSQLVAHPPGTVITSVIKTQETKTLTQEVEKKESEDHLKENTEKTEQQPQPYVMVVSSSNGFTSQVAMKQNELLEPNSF
# Sequence of ETV1 (P50549 whole entry): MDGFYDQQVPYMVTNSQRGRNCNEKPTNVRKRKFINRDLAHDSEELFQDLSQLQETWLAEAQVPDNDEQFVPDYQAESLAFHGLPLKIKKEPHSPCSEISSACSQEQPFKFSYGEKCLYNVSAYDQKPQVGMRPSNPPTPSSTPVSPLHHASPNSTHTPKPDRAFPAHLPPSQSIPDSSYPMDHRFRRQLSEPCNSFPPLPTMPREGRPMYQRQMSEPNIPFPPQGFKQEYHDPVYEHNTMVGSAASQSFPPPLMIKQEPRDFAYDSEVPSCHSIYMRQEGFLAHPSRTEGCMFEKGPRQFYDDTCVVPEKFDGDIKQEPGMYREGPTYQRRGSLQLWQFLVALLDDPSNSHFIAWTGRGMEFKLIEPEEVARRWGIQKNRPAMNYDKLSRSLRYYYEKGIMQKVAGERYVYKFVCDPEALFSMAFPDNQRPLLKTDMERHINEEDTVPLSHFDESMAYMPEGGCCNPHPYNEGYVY
# Sequence of ELF4 (Q99607 whole entry): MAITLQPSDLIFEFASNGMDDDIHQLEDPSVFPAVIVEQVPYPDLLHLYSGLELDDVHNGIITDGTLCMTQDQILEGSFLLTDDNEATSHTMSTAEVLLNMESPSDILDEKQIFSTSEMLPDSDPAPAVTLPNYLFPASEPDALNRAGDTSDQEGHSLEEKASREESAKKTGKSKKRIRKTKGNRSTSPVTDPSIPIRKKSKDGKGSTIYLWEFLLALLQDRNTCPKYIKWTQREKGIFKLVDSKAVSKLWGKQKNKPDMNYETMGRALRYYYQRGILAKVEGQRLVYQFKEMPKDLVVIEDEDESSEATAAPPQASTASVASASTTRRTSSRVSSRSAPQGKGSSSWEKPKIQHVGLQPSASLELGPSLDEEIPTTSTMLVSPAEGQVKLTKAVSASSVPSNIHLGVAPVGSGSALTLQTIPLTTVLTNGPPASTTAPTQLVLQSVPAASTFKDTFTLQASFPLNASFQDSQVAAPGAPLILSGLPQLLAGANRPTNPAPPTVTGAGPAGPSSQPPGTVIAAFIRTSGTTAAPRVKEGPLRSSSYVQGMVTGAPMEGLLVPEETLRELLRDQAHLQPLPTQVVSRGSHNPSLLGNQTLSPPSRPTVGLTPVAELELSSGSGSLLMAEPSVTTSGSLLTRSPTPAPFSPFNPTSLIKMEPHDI
Sequence,binding signal (FLI1),binding signal (ELK1),binding signal (GABPA),binding signal (ERG),binding signal (ELF1),binding signal (EHF),binding signal (SPI1),binding signal (SPIB),binding signal (ELK3),binding signal (ETV5),binding signal (SPIC),binding signal (ELF4),binding signal (ELK4),binding signal (ETV2),binding signal (ELF3),binding signal (ETV1),binding signal (FEV)
CGACGC,"1.11 fold enrichment (6-mer frequency, TF over GST control)","1.11 fold enrichment (6-mer frequency, TF over GST control)","1.04 fold enrichment (6-mer frequency, TF over GST control)","1.05 fold enrichment (6-mer frequency, TF over GST control)","1.16 fold enrichment (6-mer frequency, TF over GST control)","1.06 fold enrichment (6-mer frequency, TF over GST control)","1.06 fold enrichment (6-mer frequency, TF over GST control)","1.08 fold enrichment (6-mer frequency, TF over GST control)","1.01 fold enrichment (6-mer frequency, TF over GST control)","1.07 fold enrichment (6-mer frequency, TF over GST control)","1.09 fold enrichment (6-mer frequency, TF over GST control)","1.09 fold enrichment (6-mer frequency, TF over GST control)","1.07 fold enrichment (6-mer frequency, TF over GST control)","1.16 fold enrichment (6-mer frequency, TF over GST control)","1.28 fold enrichment (6-mer frequency, TF over GST control)","1.01 fold enrichment (6-mer frequency, TF over GST control)",–
GCCACT,"1.17 fold enrichment (6-mer frequency, TF over GST control)","1.2 fold enrichment (6-mer frequency, TF over GST control)","1.16 fold enrichment (6-mer frequency, TF over GST control)","1.23 fold enrichment (6-mer frequency, TF over GST control)","1.23 fold enrichment (6-mer frequency, TF over GST control)","1.1 fold enrichment (6-mer frequency, TF over GST control)","1.17 fold enrichment (6-mer frequency, TF over GST control)","1.06 fold enrichment (6-mer frequency, TF over GST control)","1.26 fold enrichment (6-mer frequency, TF over GST control)","1.2 fold enrichment (6-mer frequency, TF over GST control)","1.12 fold enrichment (6-mer frequency, TF over GST control)","1.21 fold enrichment (6-mer frequency, TF over GST control)","1.24 fold enrichment (6-mer frequency, TF over GST control)","1.15 fold enrichment (6-mer frequency, TF over GST control)","1.1 fold enrichment (6-mer frequency, TF over GST control)","1.22 fold enrichment (6-mer frequency, TF over GST control)","1.31 fold enrichment (6-mer frequency, TF over GST control)"
